Screening results deposited in PubChem BioAssay by National Center for Advancing Translational Sciences (NCATS).
In the library only some 1.8% were active in any assay of this set; here they are far more common.
HttQ103 aggreg – reduces HttQ103-GFP aggregates in PC12 cells | AID 1688 | PC12 HttQ103-GFP aggregates, Acumen cytometry, 40 h | Potency, µM (titrated, usually from 46.1 µM), usual class: inhibitors | 1.1% of 220,000 active; further: nearly all actives have a fitted effect of over 60% in size
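PC12/HTTQ103-GFP, ecdysone-inducible; teb 100 nM; cpd qHTS titration; GFP aggregates read on laser cytometer, Ex 488/Em 500-530 nm.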
L3MBTL1 inh-1 – inhibitors of human L3MBTL1. Q9Y468. AlphaScreen L3MBTL1–H3K9me1 peptide binding. Potency, µM (highest dose often 57.1 µM), most hits filed as inhibitors. 0.66% of 230,000 active. AID 485360; further: nearly all actives have a fitted effect of over 60% in size
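L3MBTL1 (50 nM) pre-complexed 30 min with biotinylated H3(1-15)K9me1 peptide (75 nM), then compounds added for 30 min at room temperature; AlphaScreen streptavidin donor/nickel chelate acceptor beads (10 ug/mL final) read after 30 min dark incubation.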
JMJD2E inh – inhibitors of human JMJD2E histone demethylase. B2RXH2. JMJD2E catalytic domain, FDH-coupled NADH fluorescence (FDH is formaldehyde dehydrogenase). Potency, µM (doses to about 57.1 µM), usual class: inhibitors. 1.6% of 230,000 active; active means well fitted inhibition curve with a large enough effect, not every such curve was filed as active; inconclusive means small, poorly fitted or top-dose-only effect, or another doubt; inactive means no such curve, though single readings can be large or run the other way; further: nearly all actives have a fitted effect of over 50% in size
Target sequence (B2RXH2 1-337 limits assumed): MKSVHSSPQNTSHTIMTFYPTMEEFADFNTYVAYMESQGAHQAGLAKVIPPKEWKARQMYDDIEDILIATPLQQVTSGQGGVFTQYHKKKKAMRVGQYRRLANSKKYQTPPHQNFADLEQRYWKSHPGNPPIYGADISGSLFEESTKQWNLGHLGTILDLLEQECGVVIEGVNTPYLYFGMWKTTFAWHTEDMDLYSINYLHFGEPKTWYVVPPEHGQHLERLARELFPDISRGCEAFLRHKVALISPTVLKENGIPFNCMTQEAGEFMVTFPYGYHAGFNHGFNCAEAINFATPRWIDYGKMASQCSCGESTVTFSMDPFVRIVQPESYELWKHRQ
HTT cytoprotect – cytoprotection in Huntington HTT-Q103 PC12 cell model; Potency, µM (series often up to 56.4 µM), most hits filed as activators; PC12 HTT-Q103 induced, cytoprotection, ATP luminescence, 40 h; AID 1471; 0.14% of 230,000 active; further: nearly all actives have a fitted effect of over 45% in size
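Quantitative HTS on tebufenozide-induced (100 nM) PC12 cells expressing HTTQ103 exon 1–GFP; compounds tested as a concentration series; survival measured via cellular ATP.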
L3MBTL1 inh-2 – validation of human L3MBTL1 methyl-lysine binding inhibitors; shares compounds with L3MBTL1 inh-1; L3MBTL1 methyl-lysine binding inhibition, biochemical qHTS; Potency, µM, most hits filed as inhibitors; 91% of 500 active; further: nearly all actives have a fitted effect of over 70% in size
AlphaScreen ctr2 – counter-screen for L3MBTL1 inhibitors: AlphaScreen signal interference; shares compounds with L3MBTL1 inh-1; AlphaScreen counterscreen, signal inhibition; Potency, µM (top dose mostly 57.1 µM), hits mostly inhibitors; 500 tested, under 10 active
Each line names hits and unclear results; the compound was inactive in the other large screens (follow-up assays come after a bar, where shown); ! = a repeat was not active. Unless noted, the call rests on the fitted dose curve; in most records, active means well fitted curve in the direction sought with a large enough effect; inconclusive means small, poorly fitted or top-dose-only effect, or another doubt; inactive means no such curve, though single readings can be large; an effect the other way counts as inactive or inconclusive.

CC(C)[C@@]1(NC(=O)[C@H]2C[C@H]3c4cccc5[nH]cc(c45)C[C@@H]3N(C)C2)O[C@]2(O)[C@H]3CCCN3C(=O)[C@H](Cc3ccccc3)N2C1=O	none (no result: HttQ103 aggreg, L3MBTL1 inh-1, JMJD2E inh)
O=c1c2ccccc2[se]n1-c1ccccc1	HttQ103 aggreg inconclusive, JMJD2E inh 0.398µM
O=c1c2ccccc2nc(-c2ccccc2)n1-c1ccccc1	none
Fc1ccc(CNCCc2ccccc2)cc1	JMJD2E inh 31.6µM
C=CCBr	none (no result: HttQ103 aggreg, L3MBTL1 inh-1, JMJD2E inh)
O=[N+]([O-])C(Br)Br	none (no result: HttQ103 aggreg, L3MBTL1 inh-1, JMJD2E inh)
NC[C@@H](Cc1ccccc1)P(=O)(O)O	none (no result: HttQ103 aggreg, L3MBTL1 inh-1, JMJD2E inh)
N[C@H](Cc1ccc2oc3cc(=O)c4ccccc4c-3nc2c1)C(=O)O	none (no result: HttQ103 aggreg, L3MBTL1 inh-1, JMJD2E inh)
CCN1C(=O)/C(=C/c2ccc3c(c2)CCN3CCCCl)C(=O)NC1=S	L3MBTL1 inh-1 inconclusive, JMJD2E inh inconclusive
CCCCC/C=C\C/C=C\C/C=C\C/C=C\CCCC(=O)NCC(=O)O	JMJD2E inh 22.4µM! (no result: L3MBTL1 inh-1)
Cc1cc(/C=C2\C(=O)NC(=O)N(c3ccc(F)cc3)C2=O)c(C)n1-c1ccc(C(=O)O)cc1	L3MBTL1 inh-1 inconclusive
O=[As](O)(O)c1ccc(Cc2ccc([As](=O)(O)O)cc2)cc1	none (no result: HttQ103 aggreg, L3MBTL1 inh-1, JMJD2E inh)
C=C(C)[C@H]1[C@H]2OC(=O)[C@@H]1[C@]1(O)C[C@H]3O[C@]34C(=O)O[C@H]2[C@]14C	none (no result: HttQ103 aggreg, L3MBTL1 inh-1, JMJD2E inh)
O=C1NC(=S)N(C2CC2)C(=O)/C1=C/c1ccc2c(c1)CCN2CCCCl	L3MBTL1 inh-1 31.6µM, JMJD2E inh inconclusive | L3MBTL1 inh-2 4.23 | AlphaScreen ctr2 inactive
O=C1NC(=O)N(Cc2ccccc2)C(=O)/C1=C/c1cnc(-c2ccccc2)nc1	JMJD2E inh 22.4µM (no result: L3MBTL1 inh-1)
O=C1NC(=O)N(Cc2ccc(F)cc2)C(=O)/C1=C\c1ccoc1	L3MBTL1 inh-1 20µM | L3MBTL1 inh-2 7.52 | AlphaScreen ctr2 inactive
Cc1cc(/C=C2\C(=O)NC(=O)N(Cc3ccccc3)C2=O)c(C)n1-c1ccc(Cl)c(C(=O)O)c1	L3MBTL1 inh-1 4.47µM, JMJD2E inh inconclusive (no result: HTT cytoprotect) | L3MBTL1 inh-2 0.752 | AlphaScreen ctr2 inactive
COc1ccc2c(c1O)-c1cccc3c1[C@H](C2)N(C)CC3	none (no result: HttQ103 aggreg, L3MBTL1 inh-1, JMJD2E inh)
COc1cc2c(cc1O)CCN[C@H]2C	none (no result: HttQ103 aggreg, L3MBTL1 inh-1, JMJD2E inh)
Cc1ccc(-n2sc3ccccc3c2=O)cc1	JMJD2E inh 28.2µM, HTT cytoprotect inconclusive
CCOC(=O)c1ccc(NC(=O)c2c(O)[nH]c(=O)[nH]c2=O)cc1	HttQ103 aggreg 3.55µM, L3MBTL1 inh-1 7.08µM, JMJD2E inh inconclusive
O=c1[nH]c(=O)n(Cc2ccco2)c(O)c1/C=N/N1CCCCCC1	none
COc1cccc2c1C(=O)c1c(O)c3c(c(O)c1C2=O)C[C@](O)(/C(C)=N\O)C[C@@H]3O[C@H]1C[C@H](N)[C@@H](O)[C@H](C)O1	none (no result: HttQ103 aggreg, L3MBTL1 inh-1, JMJD2E inh)
CC1Oc2cc3c(-c4c(O)cc(O)c5c(O)c6c(cc45)OC(C)C(C)C6=O)c(O)cc(O)c3c(O)c2C(=O)C1C (configuration not stated)	L3MBTL1 inh-1 2µM, JMJD2E inh 20µM
C[C@@H]1O[C@@H](O[C@H]2C[C@@H](O)[C@]3(CO)[C@@H]4[C@@H](O)C[C@]5(C)[C@H](C6=CC(=O)OC6)CC[C@@]5(O)[C@H]4CC[C@@]3(O)C2)[C@H](O)[C@H](O)[C@@H]1O	none (no result: HttQ103 aggreg, L3MBTL1 inh-1, JMJD2E inh)
[Hg+][c]1ccccc1	HttQ103 aggreg 3.16µM (no result: L3MBTL1 inh-1, JMJD2E inh)
CN1C[C@H](C(=O)N[C@@]2(C)O[C@@]3(O)[C@H]4CCCN4C(=O)[C@@H](Cc4ccccc4)N3C2=O)C=C2c3cccc4[nH]cc(c34)C[C@@H]21	none (no result: HttQ103 aggreg, L3MBTL1 inh-1, JMJD2E inh)
COc1ccc(-c2nc3ccccc3c(=O)n2-c2ccc(OC)cc2)cc1	none
O=C(N1CCOCC1)C1(c2ccccc2)CCNCC1	none (no result: HttQ103 aggreg, L3MBTL1 inh-1, JMJD2E inh)
Cc1cc(/C=C2\C(=O)NC(=O)N(Cc3ccco3)C2=O)c(C)n1-c1ccc(C(=O)O)cc1	L3MBTL1 inh-1 28.2µM | L3MBTL1 inh-2 13.4 | AlphaScreen ctr2 inactive
CCOc1ccc(N2C(=O)/C(=C/c3ccc(C)o3)C(=O)NC2=S)cc1	L3MBTL1 inh-1 22.4µM (no result: HttQ103 aggreg, JMJD2E inh, HTT cytoprotect) | L3MBTL1 inh-2 2.67 | AlphaScreen ctr2 inactive
Cc1cc(/C=C2\C(=O)NC(=O)N(Cc3ccccc3Cl)C2=O)c(C)n1-c1ccc(C(=O)O)cc1	L3MBTL1 inh-1 28.2µM | L3MBTL1 inh-2 5.32 | AlphaScreen ctr2 inactive
NC(N)=NN=C(/C=C/c1ccc([N+](=O)[O-])o1)/C=C/c1ccc([N+](=O)[O-])o1	HttQ103 aggreg 10µM (no result: L3MBTL1 inh-1, JMJD2E inh)
CC(C)c1ccc(N2C(=O)NC(=O)/C(=C/c3cnc(-c4ccccc4)nc3)C2=O)cc1	JMJD2E inh 8.91µM
CN1CCC(N2CC3CC(C2)c2cccc(=O)n2C3)CC1 (configuration not stated)	L3MBTL1 inh-1 39.8µM | L3MBTL1 inh-2 26.7 | AlphaScreen ctr2 inactive
CN(C)c1ccc(/C=C2\C(=O)NC(=O)N(Cc3ccc(F)cc3)C2=O)cc1	JMJD2E inh inconclusive (no result: L3MBTL1 inh-1)
CCCCC/C=C\C/C=C\C/C=C\C/C=C\CCCC(=O)NCCCC(=O)O	none (no result: HttQ103 aggreg, L3MBTL1 inh-1)
[CH3][Hg][Cl]	none (no result: HttQ103 aggreg, L3MBTL1 inh-1, JMJD2E inh)
N#Cc1c(/N=C/c2c(O)n(Cc3ccco3)c(=O)[nH]c2=O)sc2c1CCCC2	L3MBTL1 inh-1 14.1µM, JMJD2E inh inconclusive
CNc1ccc2oc(C[C@@H]3OC4(CC[C@@H]3C)O[C@H]([C@@H](C)C(=O)c3ccc[nH]3)[C@H](C)C[C@H]4C)nc2c1C(=O)O (some centres not stated)	none (no result: HttQ103 aggreg, L3MBTL1 inh-1, JMJD2E inh)
Cc1c(Cl)cccc1N1C(=O)NC(=O)/C(=C\c2cc(C)n(-c3cccc(C(=O)O)c3C)c2C)C1=O	none (no result: HttQ103 aggreg, JMJD2E inh, HTT cytoprotect)
